Screens: PubChem BioAssay, The Scripps Research Institute Molecular Screening Center
Only a selection was taken, and hits are over-represented in it overall.
TTR transcr act: TTR transcription activators in neuroblastoma reporter cells, primary screen, cell-based, luminescence, SH-SY5Y, TTR promoter Gaussia luciferase. AID 1117267, 2014. actives 1.3% (n = 92,000). activation, % at 16.7 µM. 100% = recombinant luciferase protein wells;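 active = activation above the mean of all tested compounds plus 3 SD, cut at about 9.5% in these data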;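 note: cells exposed to compounds for one day before reading; 0% = median of all test compound wells on the plate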
HuH7 TTR inh: TTR promoter reporter inhibitors in hepatoma cells, counter-screen for TTR transcription activator project, cell-based, luminescence, HuH7 hepatoma | shares compounds with TTR transcr act | HuH7 TTR promoter-Gaussia luciferase reporter | inhibition, % at 16.7 µM | actives 4% (n = 1,100) | AID 1117279, 2014;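 active = average inhibition above the solvent-only control wells' mean plus 3 SD, cut at about 15% in these data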;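 note: 0% = cells with DMSO only and 100% = cells with inhibitor control FD; inhibitors lower well luminescence so higher value means more inhibition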
TTR up confirm: TTR transcription activators, retest, confirmation, cell-based, luminescence, SH-SY5Y, triplicate | shares compounds with TTR transcr act | activation, % at 16.7 µM | 1,100 tested, under 10 active | SHSY5Y TTR promoter Gaussia luciferase; 100% = purified Lucia enzyme wells, no cells;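 active = mean activation above a set limit taken from the earlier primary screen, cut at about 11% in these data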;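 note: 0% = DMSO-treated cells and 100% = recombinant Lucia luciferase without cells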
* = called active by the depositor.

SMILES	TTR transcr act	others
COc1ccc(OC)c(CN2C(=O)CCC2(C)c2nnnn2-c2c(C)cccc2C)c1 (centres undefined)	-2
O=C(NCc1ccc(F)c(F)c1)C1CCC(=O)N(CCc2ccccc2)C1 (centres undefined)	1
COC(=O)C1CN(Cc2ccc(OC)cc2)CCS(=O)(=O)N1Cc1cn(Cc2ccc(Cl)cc2)nn1 (centres undefined)	-1
O=C(CC[C@H]1O[C@@H](n2ccc(=O)[nH]c2=O)[C@H](O)[C@@H]1O)N[C@@H](Cc1ccccc1)C(=O)NCc1ccccc1	15*	HuH7 TTR inh=-9;TTR up confirm=-1
CCOC(=O)C1=CCN(S(=O)(=O)c2ccccc2C)C1c1cccc(Br)c1 (centres undefined)	-2
COC(=O)[C@]12C[C@H](CC(=O)NCC3CCCCC3)C(=O)N(Cc3cccc4ccccc34)C1=C[C@H](COCc1ccccc1)O[C@@H]2C	2
CC(C)COc1ccc(CNC(=S)N/N=C/c2ccc([N+](=O)[O-])cc2)cc1	11*	HuH7 TTR inh=7;TTR up confirm=-1
CN1C(=O)CSc2ccc(NC(=O)N3CCc4ccccc43)cc21	-4
COc1cc(C(=O)NC(C)c2cccc3ccccc23)cc(OC)c1OC (centres undefined)	18*	HuH7 TTR inh=-35;TTR up confirm=0
CCOC(=O)C1(Cc2ccccc2C(F)(F)F)CCN(C2CCN(C(C)C)CC2)CC1	1
CCS(=O)(=O)N1Cc2ccccc2CC1C(=O)Nc1ncc(C)s1 (centres undefined)	2
Cc1cc2c(s1)c1cnn(Cc3c(Cl)ccc(C)c3F)c(=O)c1n2C	-1
O=C(CCc1ccccc1)N1CCCC1	11*	HuH7 TTR inh=-5;TTR up confirm=0
Cc1nc(SCCC(C)C)c([N+](=O)[O-])[nH]1	-1
COc1cc(C(=O)Nc2cc(-c3cn4cccnc4n3)ccc2C)cc(OC)c1OC	2
O=C(Nc1cccc(F)c1)c1cc(S(=O)(=O)N2CCC(C(=O)O)CC2)ccc1F	-1
CC(C)(C)[C@@H]1CCC(=O)N(CC[C@H](N=[N+]=[N-])c2ccccc2)CC1	0
O=C(Nc1sc2c(c1-c1nc3ccccc3s1)CCNC2)C(F)(F)F	0
O=C(NNC(=O)c1ccccc1O)c1ccc(Br)cc1	1
CCOc1ccc(OCC)c(NC(=O)C2CCCN(c3ncccn3)C2)c1 (centres undefined)	-1
CCOC(=O)[C@]12CCCC=C1N(Cc1ccccc1)C(=O)[C@H](CC(=O)NCc1ccc(OC)c(OC)c1)C2	-2
Cc1nn(C)c(C)c1CCC(=O)N1CCCC(C(=O)c2cccc(OC(C)C)c2)C1 (centres undefined)	10*	HuH7 TTR inh=1;TTR up confirm=0
COc1ccc(CNC(=O)C(OC(=O)c2ccco2)c2ccccc2F)cc1 (centres undefined)	-2
COC(=O)[C@]12C[C@H](CC(=O)N3CCCC3)C(=O)N(Cc3cccc4ccccc34)C1=C[C@H](C(C)C)O[C@@H]2C1CC1	1
C[C@H]1CN([C@@H](C)CO)S(=O)(=O)c2ccc(-c3cncnc3)cc2O[C@H]1CN(C)C(=O)NC1CCCC1	0
SMILES	TTR transcr act	others
O=[N+]([O-])c1ccc(N/N=C2/CCCCC2c2ccccn2)cc1 (centres undefined)	-1
CN(C)S(=O)(=O)c1cccc(C(=O)NCCOC(=O)c2cc(F)c(F)cc2Cl)c1	1
CCC(C)(C)NC(=O)C(c1ccccc1F)N(Cc1ccco1)C(=O)Cn1nnc2ccccc21 (centres undefined)	6
N#Cc1ccc(C(=O)Nc2cc(C3CC3)nn2-c2ccccc2)cc1	0
CCC1(CC)C(=O)N=C2c3ccccc3C(=O)N21	48*	HuH7 TTR inh=-16;TTR up confirm=0
CCCn1ncc(CN2CCC(N3CCC(C(=O)N4CCOCC4)CC3)CC2)c1C	-1
COc1nc(-c2ccccc2)ncc1S(=O)(=O)c1ccccc1	1
Clc1ccccc1OCc1nc(-c2ccncc2)no1	-1
Cc1nc2ccc(Cl)cc2nc1C	-2
O=C(CSc1nnc2ccccn12)NCCc1ccc(Cl)cc1	1
COC(=O)[C@@H]1[C@H](O[Si](C)(C)C(C)(C)C)C2OC2C[C@H]1S(=O)(=O)c1ccccc1 (some centres undefined)	-1
COc1c2ccoc2c(OC[C@@H](OC(C)=O)C(C)(C)O)c2oc(=O)ccc12	1
O=C(NNc1ccccc1F)c1ccccc1	0
COC(=O)c1ccc(NC(=O)c2cccnc2)cc1	0
Cc1cc(C)n2nc(SCc3nnc(-c4ccccc4Br)o3)nc2n1	1
Cc1ccc(N2CC(C)Cn3c2nc2c3c(=O)n(CC(=O)OCc3ccccc3)c(=O)n2C)cc1C (centres undefined)	1
Cc1ccccc1OCCCSc1nc2ccccc2[nH]1	31*	HuH7 TTR inh=-19;TTR up confirm=0
O=S(=O)(c1cc(Cl)cc(Cl)c1)N1CCN(c2nc(-c3cccs3)nc3ccccc23)CC1	-2
CC(C)NC(=O)NC(=O)COC(=O)c1ccc(S(=O)(=O)NCc2ccco2)cc1	0
O=C(NNC(=O)C1CCCCC1)c1cnccn1	12*	HuH7 TTR inh=-9;TTR up confirm=0
CN(Nc1cccc(Cl)c1)c1cccc(Cl)c1	11*	HuH7 TTR inh=-20;TTR up confirm=0
C/C=C/c1cccc(-c2nc(C(=O)N3CCCCC3)cc3c2[C@H](CCO)N(C(=O)NC(C)C)C3)c1	1
Cc1ccc(S(=O)(=O)N(C)C[C@H]2Oc3ccc(NC(=O)C4CCCCC4)cc3C(=O)N([C@H](C)CO)C[C@H]2C)cc1	-1
Clc1cc2nc3ccccn3c2cc1Cl	13*	HuH7 TTR inh=-15;TTR up confirm=2
COC(=O)c1ccc(NC(=O)C(=O)N2CCN(C(=S)Nc3ccc(C)cc3)CC2)cc1	3
SMILES	TTR transcr act	others
CC(=O)c1ccc([C@H](O)[C@@H](C(=O)N(C)c2ccccc2)C2CC2)cc1	5
Cc1ccccc1-c1cccc([C@@H]2C[C@H]3[C@H](CON3C)CN2S(=O)(=O)c2ccccc2C)c1	-3
CCOc1cc(CNCCN2CCOCC2)ccc1OCc1ccccc1Cl	27*	HuH7 TTR inh=-7;TTR up confirm=-1
CCOc1ccc(OCCCCNC(C)(C)C)cc1	2
CCOc1ccc(C(=O)N[C@H](C(=O)Nc2ccccc2OC)C(C)C)cc1	2
COCCN1C(=O)C(=O)/C(=C(/O)c2ccc(S(=O)(=O)N3CCOCC3)cc2)C1c1cccc(Cl)c1 (centres undefined)	7
Cc1ccc(-c2cc3nc(-c4ccco4)cc(N4CCN(Cc5ccoc5)CC4)n3n2)cc1	-2
CCCCn1nnnc1C1(C)CCC(=O)N1Cc1cccc(F)c1 (centres undefined)	-1
COc1cc(NC(=O)CCCN2C(=O)NC(C)(C)C2=O)cc(OC)c1	0
CCCCCCCCN1C(=O)[C@@H](CC(=O)N2CCCCC2)C[C@@]2(C(=O)OC)C1=C[C@H](COCc1ccccc1)O[C@@H]2C	0
CC(C)CNC(=O)c1ccccc1NC(=O)c1ccc(CSc2ccccc2)cc1	0
COc1ccc(-n2nnnc2SC(C)C(N)=O)cc1 (centres undefined)	2
O=C(c1ccccc1)c1cccn1CC(=O)N1CCCCCC1	10*	HuH7 TTR inh=-11;TTR up confirm=0
